ChEMBL document CHEMBL1201862, “PubChem BioAssay data set” (2004)
Among all 41,000 sequences or so, about 2,700 (6.6%) were called active. No stated cut-off is given here; in the data, active = GI50 up to about 1.1 µM and inactive = higher. The list is a sample of the results. Results with a measured potency or affinity are listed apart.

Each substance was assayed on BT-549.
For “[Bis(aminomethyl)tetramethylenesilane]dichloropaltinum(II), CHEMBL2146205”, the GI50 was 8.85 µM. “[Bis(aminomethyl)pentamethylenesilane]tetrachloropaltinum(IV), CHEMBL2146204” showed a GI50 of 5.71 µM. With CISPLATIN, CHEMBL11359 the GI50 was 3.73 µM. With “[Bis(aminomethyl)dimethylsilane]tetrachloroplatinum(IV), CHEMBL2146190” the GI50 was 16.4 µM. “[Bis(aminomethyl)tetramethylenesilane]tetrachloropaltinum(IV), CHEMBL2146189” showed a GI50 of 4.99 µM. “[Bis(aminomethyl)pentamethylenesilane]dichloropaltinum(II), CHEMBL2146202” gave a GI50 of 16.6 µM.
